Rows were chosen to be rich in hits. Some 11% of all compounds tested hit in one or more screens of this group.
3T3 cytotox: NIH 3T3 cell cytotoxicity; hit rate 4.3% among 94,000; Potency, µM (titrated, usually from 96.7 µM), for inactives: at the top dose activity change, negative = cytotoxicity, usual class: inhibitors; NIH 3T3 viability, CellTiter-Glo ATP luminescence, 48-72 h; note: nearly all actives have a fitted effect of over 55% in size
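Cells were seeded at 400 per well, treated with pin-transferred compound, and kept 48 or 72 hr at 37 °C before CellTiter-Glo addition and luminescence imaging of cellular ATP.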
hNpr1 antagonist: human Npr1 receptor antagonism. hit rate 1.6% among 76,000. HEK293 hNpr1 GloSensor cGMP, ANP-stimulated luminescence. Potency, µM (series often up to 46.3 µM), for the others: top-dose activity change, negative = inhibition, actives largely listed as inhibitors; calls by dose curve; note: nearly all actives have a fitted effect of over 60% in size
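Compound pre-incubated 30 min at room temperature on GloSensor-loaded HEK293 cells stably carrying hNpr1 and the pGS-40F cGMP biosensor. Stimulation uses hNppA at 0.1 nM final; luminescence is taken at baseline and 20 min post-agonist.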
FLuc inh: Photinus pyralis luciferase inhibition. P08659. purified P. pyralis luciferase, luminescence, biochemical. Potency, µM (top dose mostly 115 µM), hits mostly inhibitors. hit rate 2.5% among 76,000. AID 1347043; note: nearly all actives have a fitted effect of over 65% in size
Target sequence (P08659 whole entry, looked up): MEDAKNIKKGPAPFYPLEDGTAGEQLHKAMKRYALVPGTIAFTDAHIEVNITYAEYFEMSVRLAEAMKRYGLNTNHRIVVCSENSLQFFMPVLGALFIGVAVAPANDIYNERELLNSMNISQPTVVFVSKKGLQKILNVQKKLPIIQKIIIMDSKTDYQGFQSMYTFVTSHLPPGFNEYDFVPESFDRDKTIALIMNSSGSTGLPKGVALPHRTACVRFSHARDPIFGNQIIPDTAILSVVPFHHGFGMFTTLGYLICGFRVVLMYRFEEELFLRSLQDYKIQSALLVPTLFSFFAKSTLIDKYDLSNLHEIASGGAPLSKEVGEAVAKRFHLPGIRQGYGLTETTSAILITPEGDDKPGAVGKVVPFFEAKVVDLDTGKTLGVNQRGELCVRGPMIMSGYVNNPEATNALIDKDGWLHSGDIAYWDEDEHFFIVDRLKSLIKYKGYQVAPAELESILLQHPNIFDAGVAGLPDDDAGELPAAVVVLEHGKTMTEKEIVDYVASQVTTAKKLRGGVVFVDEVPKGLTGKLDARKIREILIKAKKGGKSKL
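Luminescence read by CCD imager after adding enzyme (10nM final) to wells holding compound, titrated in qHTS. Substrates 10uM each D-luciferin and ATP; buffer 50mM Tris acetate pH 7.5, 10mM Mg acetate, Tween-20, BSA.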
HEK293 tox: cytotoxic compounds in HEK 293 cells; hit rate 6.6% among 94,000; HEK 293 viability, ATP luminescence (CellTiter-Glo), 48-72 h; Potency, µM (top dose mostly 115 µM), for inactives: at the highest dose activity change, negative = cytotoxicity, most hits filed as inhibitors; note: nearly all actives have a fitted effect of over 60% in size
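Pintool-delivered compounds were incubated with HEK 293 cells (250 cells/well) at 37 degree Celsius for 48 or 72 hr. ATP-dependent luminescence (CellTiter-Glo) then reported remaining viable cells.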
An asterisk follows results filed as active; i = inactive; ? = inconclusive; . = no result given; [ ] = remark or other dose. Unless noted, calls come from the whole dose curve; as a rule, active = well fitted curve in the direction sought with a large enough effect; inconclusive = small, poorly fitted or top-dose-only effect, or another doubt; inactive = no such curve, though single readings can be large; an effect the other way counts as inactive or inconclusive. % is set by controls: 0 for no effect and ±100 for the full control effect; potency is the fitted concentration of half-maximal effect.

SMILES	3T3 cytotox	hNpr1 antagonist	FLuc inh	HEK293 tox
COc1cc(F)ccc1-c1cc2c(ccn2Cc2ccncc2)c(N2CCOCC2)n1	?	-9.6%[70.6 µM]	i	79.4µM*
CN(Cc1ccc(-c2ccccc2)cc1)C(=O)Cc1cccc(Cl)c1	?	?	?	63.1µM*
CC(O)CNS(=O)(=O)c1cccc(C(=O)Nc2cccc3c2CCC3)c1 (centres undefined)	-26.3%	7.2%	i	-1.4%
COc1ccc2nc3n(c2c1)[C@@H](CNCc1ccc(C(=O)O)cc1)COC3	-2.8%[138 µM]	3.6%[70.6 µM]	i	i
CCC(C)NC(=O)C1CCCN1C(=O)c1cccc(-c2ccccn2)c1 (centres undefined)	-3.7%[138 µM]	.	.	-3.7%[172 µM]
O=C1Cc2c(-c3cccc(C(F)(F)F)c3)n[nH]c2CN1CCc1ccncc1	?	3.2%[70.6 µM]	i	89.1µM*
Cc1ccc(C(=O)N2CCCCCCNC(=O)[C@@H]3C[C@@H](c4nc(Cc5ccccc5)no4)C[C@@H]32)s1	?	0.0%	i	79.4µM*
CC1=C[C@@H](CNC(=O)CC(C)(C)CC(=O)O)[C@H](C(C)C)C[C@H]1Cc1nc2ccc(F)cc2[nH]1	-0.8%	3.0%	i	-4.4%
Cc1ccc(C)c(C(O)Cn2ccn3nc(-c4cccc(Br)c4)cc3c2=O)c1 (centres undefined)	?	-28.9%	i	?
c1ccc(Nc2cc3c(cn2)NCCN(Cc2ccccn2)C3)cc1	-18.3%[138 µM]	2.3%[70.6 µM]	i	?
CN1CCN(C(=O)c2cc(COc3ccc(F)cc3F)on2)CC1c1ccccc1 (centres undefined)	?	-20.5%	i	20µM*
O=c1n(-c2ccncc2)nc2n1CCN(Cc1ccsc1)C2	?	-6.8%[70.6 µM]	?	?
CCCCN(Cc1ccccc1)Cc1nc(-c2ccc(C(=O)OC)cc2)no1	-11.5%	-8.3%	8.91µM*	-11.0%
COc1ccc(NC(=O)C2=NO[C@@H]3CN(c4cccnc4)C[C@H]23)cc1	?	?	35.5µM*	?
COc1ccc(F)cc1-c1ccc(CN2CCC(NC(=O)c3cccnc3)C2)cc1 (centres undefined)	?	.	.	50.1µM*
Cc1cc(Cl)ccc1C(=O)N1Cc2cnn(Cc3ccc(F)cc3)c2C1	?	?	i	44.7µM*
Fc1ccccc1CCNc1cc(Cl)nc2ccnn12	?	-7.4%[70.6 µM]	?	?
Cc1nn2c(c1-c1ccccc1C(C)C)N(C(=O)Cc1ccc3c(c1)OCO3)CCC2	39.8µM*	0.5%[70.6 µM]	i	?
COc1cccc(C(=O)N2CCC(N3C(=O)c4c(c(C)nn4-c4ccccc4)C3C)CC2)c1 (centres undefined)	?	.	.	39.8µM*
Cc1cccc(CC(=O)N2CCC[C@H](n3c(=O)n(Cc4ccccc4)c4cccnc43)C2)c1	?	?	i	39.8µM*
Cc1noc(C)c1-c1cc2cc(CN(C)C)oc2c(NCc2cccnc2)n1	?	6.5%[70.6 µM]	i	?
COc1ncccc1-c1ncc2c(n1)OCCN(c1ccccc1)C2=O	?	-0.5%[70.6 µM]	i	0.0%[172 µM]
Cc1nn2c(c1-c1ccccc1N1CCCC1)N(C(=O)C(C)C)CCC2	?	6.4%[70.6 µM]	i	35.5µM*
COc1ccc(-c2[nH]nc3ncc(-c4cn[nH]c4)nc23)c(C)c1	?	0.4%[70.6 µM]	i	?
COc1ccc(F)cc1-c1ccc(CN2CCCCC2C(=O)N2CCc3ccccc3C2)cc1 (centres undefined)	39.8µM*	.	.	31.6µM*
SMILES	3T3 cytotox	hNpr1 antagonist	FLuc inh	HEK293 tox
O=C(NCCCc1ccccc1)C1CCCN(c2nccc(Nc3ccccc3F)n2)C1 (centres undefined)	31.6µM*	.	.	?
O=C(CC1CCCC1)N1CCC2(CC1)CC(N(Cc1ccc(F)cc1)C1CC1)CCO2 (centres undefined)	?	-22.4%	i	44.7µM*
O=C(NCc1ccc(C(F)(F)F)cc1)C1CCN(C(=O)c2ccc(-c3cncnc3)cc2)CC1	17.8µM*	.	.	?
COCCCn1c(=O)c(C(=O)N2CCN(C(=O)c3ccc(OC)cc3)CC2)nc2cccnc21	-18.0%	.	.	-1.1%
COc1cccc(CN2C(=O)OC3(CCN(C(C)=O)CC3)C2(C)c2cccnc2)c1 (centres undefined)	89.1µM*	2.2%[70.6 µM]	i	-0.5%[172 µM]
CNC(=O)c1cc(C)nc2onc(C3CCCN(C(=O)c4cccnc4)C3)c12 (centres undefined)	-16.8%	.	.	-18.3%
COc1cncc(NC(=O)C2=NO[C@@H]3CN(Cc4ccccc4)C[C@H]23)c1	?	2.0%[70.6 µM]	i	-28.0%[172 µM]
CCOC(=O)C1CCCN(C(=O)CC(c2ccc3c(c2)OCO3)c2cn(CC)c3ccccc23)C1 (centres undefined)	39.8µM*	-15.0%	i	?
COc1ccccc1-c1nnc([C@H]2CCN(Cc3ccccn3)C2)o1	35.5µM*	-4.5%[70.6 µM]	i	?
CCN1CCN(CC(O)COc2cccc(CNC3(c4ccccc4)CC3)c2)CC1 (centres undefined)	?	6.3%	i	31.6µM*
COc1ccc(-c2cc3c(=O)n(CCNC(=O)c4ccc(C)c(F)c4)ccn3n2)cc1	-14.4%	-16.9%	i	3.3%
c1ccc2c(c1)CC(n1ccnc1-c1cc3n(n1)CCCNC3)C2	?	-15.7%	i	79.4µM*
CC(C)OC(=O)N1CCC(Oc2ccc3c(cnn3CCC(=O)O)c2)CC1	?	1.3%[70.6 µM]	i	4.0%[172 µM]
CCc1cccc(NC(=O)c2ccc3c(c2)N(C)C2CCCN2C3=O)c1 (centres undefined)	?	0.0%	25.1µM*	?
COc1cccc(CN2Cc3nc(-c4ccsc4)ccc3OCC2=O)c1	?	-10.6%[70.6 µM]	i	?
Cc1ccccc1C(=O)N1CC(N2C(=O)c3c(c(C)nn3-c3ccccc3)C2C(C)C)C1 (centres undefined)	?	.	.	50.1µM*
Cc1ccc(CN2C(=O)[C@@H]3C[C@@H](O)CN3C3(CN(Cc4ccc(F)cc4)C3)C2=O)o1	-14.6%[174 µM]	-1.8%[70.6 µM]	i	-8.7%[172 µM]
Cc1noc(C)c1S(=O)(=O)N1CCC2(C1)C(=O)N(c1ccccc1)c1ccccc12 (centres undefined)	-16.5%	.	.	?
Cc1ccc2nc([C@H]3CCN(Cc4ccccn4)C3)[nH]c2c1	?	-5.6%[70.6 µM]	39.8µM*	50.1µM*
Cc1ccc(-n2nc3n(c2=O)CCN(C(=O)NC2CCCC2)C3)cc1	-26.8%[138 µM]	.	.	-19.1%[172 µM]
O=C1NCCN2CC3(CCN(C(=O)CCC4CCCC4)CC3)CC12 (centres undefined)	-0.5%	.	.	4.9%
COc1ccccc1-c1ccc(C(=O)N2CCC(C(=O)NCc3ccc(C(F)(F)F)cc3)CC2)cc1	?	.	.	35.5µM*

Compound activity deposited in PubChem BioAssay by National Center for Advancing Translational Sciences (NCATS).
